Screening data as filed in PubChem.
An excerpt weighted towards active compounds, which were near 3.4% of everything screened.
Mcl1 Bid PPI – disrupts binding of human Mcl-1 to Bid peptide; AID 1021; Q07820; hit rate 0.97% among 220,000; inhibition, % at 21.7 µM; TR-FRET Mcl-1/Bid-Dy647 peptide binding, 1536-well;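 active = compounds that cut the binding signal by more than half at the single screening dose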;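 also: His-tagged Mcl-1 with europium anti-His antibody binding Bid BH3 peptide; 0% = Mcl-1 plus peptide wells and 100% = peptide-only wells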
NCF1 inh – p47phox (human) inhibition; AID 1274; hit rate 0.53% among 220,000; P14598; p47phox/p22phox peptide binding, fluorescence polarization, 2 h; inhibition, % at 24.7 µM;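 active = inhibition above about 30%, limit read from the data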;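 also: 0% = p47phox with labelled peptide and 100% = labelled peptide alone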
Target sequence (P14598 whole entry, looked up): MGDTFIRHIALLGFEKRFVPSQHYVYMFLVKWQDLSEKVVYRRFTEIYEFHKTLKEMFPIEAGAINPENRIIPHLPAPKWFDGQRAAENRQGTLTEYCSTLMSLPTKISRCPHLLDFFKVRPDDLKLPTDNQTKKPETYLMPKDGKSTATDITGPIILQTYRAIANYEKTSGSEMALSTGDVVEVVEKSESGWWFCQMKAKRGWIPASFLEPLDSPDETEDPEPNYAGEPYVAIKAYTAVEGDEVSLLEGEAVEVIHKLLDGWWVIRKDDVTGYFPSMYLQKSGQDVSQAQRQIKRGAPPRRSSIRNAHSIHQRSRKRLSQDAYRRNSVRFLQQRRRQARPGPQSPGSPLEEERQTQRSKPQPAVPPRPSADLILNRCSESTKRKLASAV
Bim-Mcl-1 – disrupts Bim peptide binding to human Mcl-1; Q07820; Bead-based flow cytometry, Bim peptide-Mcl-1 binding; inhibition, % at 10 µM; hit rate 0.1% among 190,000; in the data active = inhibition above about 40%;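 also: 0% = no compound tracer wells and 100% = peptide blocker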
m-calpain inh – inhibitors of pig calpain II. hit rate 0.37% among 220,000. inhibition, % at 16 µM. purified calpain II, fluorogenic peptide substrate, 30 min;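 active = inhibition above about 50%, limit read from the data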
Mcl1 Noxa PPI – disrupts binding of human Mcl-1 to Noxa peptide | TR-FRET Mcl-1/Noxa peptide binding, 2 h | inhibition, % at 21.7 µM | hit rate 1.5% among 220,000 | AID 1022;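 active = compounds that cut the protein-peptide binding signal by more than 50% relative to plate controls in a single-dose test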;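 also: His-tagged Mcl-1 with rhodamine Noxa BH3 peptide and terbium anti-His antibody; 0% = Mcl-1 plus Noxa peptide wells and 100% = peptide-only wells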
14-3-3 Bad PPI – disrupts binding of bovine 14-3-3 zeta to phospho-Bad peptide; hit rate 0.71% among 220,000; inhibition, % at 21.7 µM; P63103; TR-FRET 14-3-3zeta/Dy647-pBad peptide displacement, 1 h;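 active = inhibition above about 70%, limit read from the data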;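 also: 0% = full 14-3-3 plus peptide FRET controls and 100% = background without 14-3-3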
An asterisk follows results filed as active; x = no result given.

SMILES	Mcl1 Bid PPI	NCF1 inh	Bim-Mcl-1	m-calpain inh	Mcl1 Noxa PPI	14-3-3 Bad PPI
O=C(c1ccccc1)C1NC1c1ccccc1 (stereo not drawn)	-14	-4	x	-18	4	-5
COc1ccc2c(c1)NP(=S)(Oc1ccccc1)N2 (stereo not drawn)	-51	4	x	7	52*	14
O=C1NC(=O)C(=Cc2ccc(-c3cc(Cl)ccc3[N+](=O)[O-])o2)C(=O)N1	32	-20	-4	-90	87*	79*
CC12CN3CCN(CC(C3)/C1=N/NC(N)=O)C2	19	1	x	19	8	-14
OCC[n+]1c2ccccc2nc2ccc(N3CCOCC3)cc21	-27	155*	x	21	27	-50
O=[N+]([O-])c1cc2c(cc1CNCCc1ccc3c(c1)OCO3)OCO2	56*	5	-5	-17	20	15
CCOC(=O)c1c(/N=C/C2C(=O)NC(=S)NC2=O)sc(C)c1C	67*	-99	-1	-11	34	42
O=C(COc1ccccc1)N1CCN(Cc2c[nH]c3ccccc23)CC1	68*	-10	1	-7	34	81*
Oc1ccc(/C=N/NP(=S)(c2ccccc2)c2ccccc2)cc1	5	-41	0	47	5	-4
O=C(O)c1ccc2c(c1)C1C(Cl)C(Sc3ccccc3[N+](=O)[O-])CC1C(c1cccc([N+](=O)[O-])c1)N2 (stereo not drawn)	-49	8	1	-66	77*	9
O=C1NC(=O)N(c2ccccc2)C(=O)/C1=C\c1ccc([N+](=O)[O-])s1	-25	-89	x	-9	69*	10
CCN1CCN(Cc2ccc(C)cc2C)CC1	42	3	0	10	20	77*
O=C(Nc1cccc(C(F)(F)F)c1)c1cccn(Cc2ccc3c(c2)OC(F)(F)O3)c1=O	-10	-18	-3	52*	6	-8
COc1ccccc1CN1CCN(C(=O)COc2cccc(C)c2)CC1	40	-12	-2	-6	11	42
COc1cc(/C=N/NP(=S)(c2ccccc2)c2ccccc2)ccc1O	2	-6	-2	53*	15	-18
N#Cc1ccc(/C=C/C(=O)O)cc1	-11	-6	x	-8	-4	3
Cc1cc(Cl)nc(N)n1	2	4	-5	17	9	-6
COc1cc(CN2CCN(C(=O)COc3ccccc3)CC2)cc(OC)c1OC	32	2	2	15	21	78*
CCN(CC)C(=O)c1ccc2c(c1)C1C(Cl)C(Sc3ccccc3[N+](=O)[O-])CC1C(C(=O)O)N2 (stereo not drawn)	-1	46*	x	13	63*	40
CCC(=NCCc1ccccc1)c1c(O)n(C)c(=O)n(C)c1=O	-12	-4	x	-17	-1	-8
CN1CCC(N(C)c2nc(-c3ccc([N+](=O)[O-])cc3)nc3ccccc23)CC1	-2	-18	0	-26	94*	2
COc1cc(/C=C/c2nc3ccccc3c(=O)n2-c2cccc(O)c2)ccc1O	63*	-41	x	-13	96*	52
O=[N+]([O-])/C=C1\NCCN1Cc1ccc(Cl)nc1	-9	-4	-1	-9	-2	-24
CN(C)CCOC(=O)c1cn(Cc2ccccc2)c2ccccc12	-16	-7	-1	0	15	22
O=C(O)c1cccc2c1NC(c1cccc([N+](=O)[O-])c1)C1CC(Sc3ccccc3[N+](=O)[O-])C(Cl)C21 (stereo not drawn)	43	2	-2	3	98*	26
SMILES	Mcl1 Bid PPI	NCF1 inh	Bim-Mcl-1	m-calpain inh	Mcl1 Noxa PPI	14-3-3 Bad PPI
CN1C(=O)C(=Cc2sc(=O)n(-c3ccccc3)c2N2CCCCC2)C(=O)N(C)C1=O	97*	83*	x	-15	-5	-5
O=[N+]([O-])c1cccc(C2N3CCCN23)c1 (stereo not drawn)	2	-5	1	-10	-2	2
CN(C)CP(=O)(O)CN(C)C=O	-40	-3	2	-6	-20	91*
CCC(C)n1c(O)c(C=NCC2CCCO2)c(=O)[nH]c1=S (stereo not drawn)	-65	-13	x	-8	5	-1
COc1cccc(-n2c(=S)[nH]c3ccccc3c2=O)c1	-29	-12	-2	-1	11	-10
Cc1ccc2c(c1Cl)NC(C(=O)O)C1CC(Sc3ccccc3[N+](=O)[O-])C(Cl)C21 (stereo not drawn)	-37	3	x	-16	97*	41
